The values below come from PubChem BioAssay AID504873 (The Scripps Research Institute Molecular Screening Center, 2011).

Results with a measured potency or affinity are listed apart. Active and inactive are the calls of the source. No rule for the calls is given here.

The test concerns the target Sphingosine 1-phosphate receptor 2 (Homo sapiens) (UniProt O95136). The experiment in a line: S1P2 receptor agonists, human, late-stage follow-up, counter-screen for S1P4 agonist project, cell-based, fluorescence, set 2 (AID 504873). (In general: A counterscreen serves to expose hits that act by an unwanted route or on another target.)

Sphingosine 1-phosphate receptor 2 (Homo sapiens), sequence (O95136 whole entry, looked up): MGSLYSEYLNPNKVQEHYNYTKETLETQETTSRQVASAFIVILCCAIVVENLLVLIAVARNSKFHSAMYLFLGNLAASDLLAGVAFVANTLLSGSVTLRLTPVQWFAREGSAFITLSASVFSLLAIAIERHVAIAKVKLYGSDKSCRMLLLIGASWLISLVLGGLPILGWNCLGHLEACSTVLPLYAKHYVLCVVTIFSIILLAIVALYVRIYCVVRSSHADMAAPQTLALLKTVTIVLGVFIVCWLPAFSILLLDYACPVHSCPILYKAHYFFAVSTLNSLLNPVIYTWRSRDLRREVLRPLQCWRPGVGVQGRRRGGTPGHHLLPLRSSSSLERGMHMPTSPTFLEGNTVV

Turning to `CC/N=C1/SC(=Cc2cc(C)n(Cc3ccccc3OC)c2C)C(=O)N1CC`, the molecule was called inactive.
